Experimental data taken from PubChem BioAssay (NCI).
About 83,000 compounds went through this panel and 20% of them were active in at least one assay; those are over-represented in the sample as a whole.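 The test compound was applied at a single concentration to cells in 96-well plates for 48 hours, and percent growth was recorded.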 Unmarked numbers belong to inactive results. Calls of active or inactive are those of the source.

Each compound was assayed on HS 578T breast (assay: NCI-60 one-dose screen, 48 h (100 = growth as untreated, 0 = no growth, -100 = all killed)). Details: 10 µM unless noted.
Experimental: Growth inhibition of the HS 578T human tumor cell line is measured as a screen for anti-cancer activity. Cells are grown in 96 well plates and exposed to the test compound for 48 hours. Compounds are tested at a single concentration, which is 10^-5 M for most compounds. The reported endpoint is percent growth (GI% or GIPRCNT), where numbers from 0 - 100% represent growth inhibition, and numbers from -100% - 0 represent cell death. For example, a value of 40 represents 60% growth inhibition. A value of 0 means no net growth occurred over the course of the experiment. A value of -40 indicates 40% of cells at the beginning of the experiment died by the end of the experiment. A value of -100 means all cells are dead at the end of the experiment.
NCI-60 Human Tumor Cell Lines Screen was performed using the standard one-dose NCI protocol, which is described in more detail at https://dtp.cancer.gov/discovery_development/nci-60/default.htm.
Compounds with GIPRCNT values below 10 were considered active. Activity score was based on GIPRCNT using the following formula: […]
Score is 0 for GIPRCNT values of 100 or above, 50 for GIPRCNT values of 0, and 100 for GIPRCNT values of -100.

| Compound | growth |
| --- | --- |
| Cc1nn(-c2nc3ccccc3s2)c(C)c1Oc1ccccc1O | 39% |
| O=C(Nc1cccc(-n2cc(-c3ccncc3)c(-c3cc(O)cc(Cl)c3)n2)c1)Nc1ccc(Cl)c(Cl)c1 | -6.42% (active) |
| COc1cc(/C=C/C(=O)CC(=O)/C=C/c2ccc(OC(=O)C3C4CC5CC(C4)CC3C5)c(OC)c2)ccc1OC(=O)C1C2CC3CC(C2)CC1C3 (stereo not given) | 129% |
| O=C(O)C1CCN(S(=O)(=O)c2ccc(-c3ccccc3)cc2)CC1 | 113% |
| ICCC(c1ccccc1)(c1ccccc1)c1ccccc1 | 48.3% |
| O=[N+]([O-])c1cc([N+](=O)[O-])c(N2CCCC2)cc1NN=C(c1ccc(O)cc1)c1ccc(O)cc1 | 137% |
| COc1ccc(CNC(=O)c2c(C)n([O-])c3ccccc3[n+]2=O)cc1 | 111% |
| COc1cccc(C2=NN(C(C)=O)C(c3cc(OC)c(OC)c(OC)c3)C2)c1 (stereo not given) | 15.4% |
| COc1cc(-c2nnc(-c3nc(-c4cc(OC)c(OC)c(OC)c4)n4ccccc34)o2)ccc1N | 44.2% |
| COc1cccc(-c2nc(-c3ccc(N)cc3)co2)c1 | 115% |
| CNNc1ncnc2c1cnn2-c1ccc(S(N)(=O)=O)cc1 | 104% |
| COCCCNS(=O)(=O)c1ncnc2nc[nH]c12 | 104% |
| O=C1/C(=C/c2cccc(Cl)c2)CCc2ccccc21 | 110% |
| Clc1ccc2nc(CI)c(CI)nc2c1 | 158% |
| CC(=O)N1N=C(c2ccc(C(F)(F)F)cc2)CC1c1ccc2c(c1)OCO2 (stereo not given) | 97.8% |
| O=C1C=CC(=O)N1c1ccccn1 | 97.4% |
| CC[n+]1c(/C=C/c2ccc(N3CCCC3)cc2)cccc1/C=C/c1ccc(N2CCCC2)cc1 | -70.2% (active) |
| O=C(C(=O)c1cc(Br)ccc1O)c1cc(Br)ccc1O | 38.8% |
| [N-]=[N+]=NCc1cccc(/C(O)=C/C(=O)C(=O)O)c1 | 82.6% |
| CCN1CC2=C(Nc3nc(SC)[nH]c(=O)c3C2c2cc(OC)c(OC)c(OC)c2)/C(=C/c2cc(OC)c(OC)c(OC)c2)C1 (stereo not given) | 111% |

| Compound | growth |
| --- | --- |
| COc1ccc(CCN2C(=O)CCC3=C2CCCC3=O)cc1OC | 94.6% |
| CSc1nc(N)c2c(n1)N(C)C=NS2(=O)=O | 118% |
| COc1ccc(C(=O)COc2cccc(/C=C3\CSc4ccc(Cl)cc4C3=O)c2)cc1 | 91% |
| O=C(CN1CCN(c2ccc(Cl)cc2)CC1)N1CCN(c2nnc(-c3ccccc3)c(-c3ccccc3)n2)CC1 | 62.6% |
| COc1ccc(CNC(=O)c2c(C)n([O-])c3ccc(OC)cc3[n+]2=O)cc1 | 108% |
| COc1cc2c(cc1OC)C(CC1(O)CCCCC1)N(S(=O)(=O)c1ccc(C)cc1)CC2 (stereo not given) | 57.3% [100 µM] |
| CC[C@@H](C)/C=C(C)/C=C/C(=O)c1c(O)c(-c2ccc(O)cc2)cn(OC2CC(=O)CCC(C)OC(=O)CC2O)c1=O (stereo not given in full) | 35.1% |
| CC(C)=CCCC(C)c1ccc(C)c2c1OCN(CC1CCNCC1)C2 (stereo not given) | 64.3% |
| COC(=O)C1=CCC(n2cnc3c(N)ncnc32)O1 (stereo not given) | 110% |
| CN(C)c1ccc(-c2nc3ncc(Br)cc3o2)cc1 | 97.2% |
| C[C@H]1O[C@@H](O[C@H]2[C@@H](O)C[C@H](O[C@H]3[C@@H](O)C[C@H](O[C@H]4CC[C@]5(C)C6CC[C@]7(C)[C@@H](C8=CC(=O)OC8)CC[C@]7(O)C6CC[C@@H]5C4)O[C@@H]3C)O[C@@H]2C)C[C@H](O)[C@@H]1O (stereo not given in full) | -1.73% (active) |
| Cc1ccc2nc(SCC(=O)Nc3ccc(-c4nc5ccccc5s4)c(Cl)c3)[nH]c2c1 | 110% |
| COc1ccc(-c2nnc3c4[nH]cnc4ncn23)c(OC)c1 | 54.4% |
| N/C(=N\c1nc2ccccc2s1)NC(=O)Nc1ccccc1Cl | 30% |
| N#Cc1c(NC(=O)c2ccco2)[n+]([O-])c2cc(Cl)c(Cl)cc2[n+]1[O-] | 84.4% |
| N=C1c2nc3n(c2C(=O)c2nc4n(c21)CCCCC4)CCCCC3 | 112% |
| Nc1ccc2c(c1)C(=O)c1cc(Cl)c(Cl)cc1-2 | 105% |
| CC1=C([Se]CC(OC(=O)[C@@H](CSSC(C)(C)C)NC(=O)C(C)(C)C)C(=O)NCCCCCC(=O)OCc2ccccc2)C(=O)c2ccccc2C1=O (stereo not given in full) | 13.6% |
| N#CC(C#N)C(C#N)C#N | 102% |
| c1ccc(CN=C(NCc2ccccc2)NCc2ccccc2)cc1 | 96.7% |
